Test results published in PubChem BioAssay (NCI).
The panel holds about 83,000 compounds, 20% with a hit somewhere; the sample as a whole holds those more often.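 Step 1: grow cells in 96-well plates. Step 2: add test compound at a single concentration. Step 3: incubate 48 h. Step 4: record percent growth.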 Calls of active or inactive are those of the source. How the source made its calls: active means growth percent below 10; inactive means the rest.

Assays:
Assay in all cases: NCI-60 one-dose screen, 48 h (100 = growth as untreated, 0 = no growth, -100 = all killed)
Settings in all cases: 10 µM unless noted
SK-MEL-2 melanoma = system: SK-MEL-2 melanoma
EKVX NSCLC = system: EKVX NSCLC
SN12C renal = system: SN12C renal
UO-31 renal = system: UO-31 renal
TK-10 renal = system: TK-10 renal
ACHN renal = system: ACHN renal
CAKI-1 renal = system: CAKI-1 renal
A498 renal = system: A498 renal
CCRF-CEM leukemia = system: CCRF-CEM leukemia
MOLT-4 leukemia = system: MOLT-4 leukemia

Measured: growth

CCN1CCN(Cc2ccc(NC(=O)c3nc4ccc5[nH]ncc5c4c4c3CCCC4)cc2C(F)(F)F)CC1
inactive: SK-MEL-2 melanoma 92% | EKVX NSCLC 74.3% | A498 renal 93.2%
active: SN12C renal -75.6% | UO-31 renal -91.8% | TK-10 renal -33.7% | ACHN renal -97.1% | CAKI-1 renal -11.7% | CCRF-CEM leukemia 3.68%

C#CC[C@@H]1C[C@]2(C)[C@H]3CC[C@@H]4[C@H]5C(C(=C)C)CC[C@]5(C(=O)NCCCCN)CC[C@@]4(C)[C@]3(C)CC[C@H]2C(C)(C)[C@H]1OC(C)=O (stereo partly specified)
inactive: SK-MEL-2 melanoma 61% | EKVX NSCLC 90.1% | A498 renal 108%
active: SN12C renal -82.9% | UO-31 renal -97.1% | TK-10 renal -92.9% | ACHN renal -98.3% | CAKI-1 renal -98.8% | CCRF-CEM leukemia -11% | MOLT-4 leukemia -21.3%

C=C(C)[C@@H]1CC[C@]2(C)[C@H](CC=C3[C@@H]4C[C@](C)(C(=O)N5CCN(C)CC5)CC[C@]4(C)CC[C@]32C)[C@@]1(C)CCC#N
inactive: SK-MEL-2 melanoma 76.4% | EKVX NSCLC 85.6% | SN12C renal 75.2% | UO-31 renal 66.1% | TK-10 renal 75.8% | ACHN renal 80.4% | CAKI-1 renal 63% | A498 renal 97% | CCRF-CEM leukemia 34.1% | MOLT-4 leukemia 32.1%

CCCCCCCCCC1=NC(C)(C)CN1C(C)(C)CO
inactive: SK-MEL-2 melanoma 124% | EKVX NSCLC 90.8% | SN12C renal 83.6% | UO-31 renal 56.8% | TK-10 renal 97.7% | ACHN renal 93.6% | CAKI-1 renal 75% | A498 renal 93% | CCRF-CEM leukemia 82.4% | MOLT-4 leukemia 15.9%

COc1c(B(O)O)cccc1-c1nc2ccc3[nH]ncc3c2c2c1CCCC2
active: UO-31 renal 0.387% | ACHN renal 3.93% | CAKI-1 renal 5.83% | A498 renal -16.4%
inactive: SK-MEL-2 melanoma 33.7% | EKVX NSCLC 23.6% | SN12C renal 23.7% | TK-10 renal 11.5%

CCN(CC)c1ccc(C(=N)c2ccc(N(C)C)cc2)cc1
inactive: EKVX NSCLC 15.2% | SN12C renal 24.8% | TK-10 renal 31.4% | ACHN renal 30.1% | CCRF-CEM leukemia 21.7% | MOLT-4 leukemia 17.7%
active: SK-MEL-2 melanoma -4.95% | UO-31 renal 8.99% | CAKI-1 renal -19.9% | A498 renal -20.1%

CCN(C)CCCOc1ccc(/C(=C(\C)Cc2cccc(OC)c2)c2ccc(OC(C)=O)cc2)cc1
inactive: SK-MEL-2 melanoma 103% | EKVX NSCLC 92.5% | SN12C renal 95% | UO-31 renal 92% | TK-10 renal 95% | ACHN renal 104% | CAKI-1 renal 94.9% | A498 renal 94.3% | CCRF-CEM leukemia 96.6% | MOLT-4 leukemia 103%

COc1cc2nccc(Oc3ccc(NC(=O)C4(C(=O)Nc5ccc(F)cc5)CC4)cc3)c2cc1Oc1ccc(N)cn1
active: A498 renal -20.9%
inactive: SK-MEL-2 melanoma 54.3% | EKVX NSCLC 15.9% | SN12C renal 14.8% | UO-31 renal 19.8% | TK-10 renal 36.3% | ACHN renal 18.6% | CAKI-1 renal 43.5% | CCRF-CEM leukemia 61.2% | MOLT-4 leukemia 29.5%

CO[C@@]12[C@@H]3NC3CN1C1=C(C(=O)C(N)=C(C)C1=O)[C@@H]2COC(N)=O (stereo partly specified)
active: SK-MEL-2 melanoma -11.2% | UO-31 renal 5.54% | TK-10 renal 9.47% | ACHN renal -10.3% | A498 renal -82.9%
inactive: EKVX NSCLC 49.6% | SN12C renal 24.6% | CAKI-1 renal 14.9% | CCRF-CEM leukemia 27.1%

O=C(O)c1ccccc1N=Cc1ccccc1
inactive: SK-MEL-2 melanoma 108% | EKVX NSCLC 101% | SN12C renal 110% | UO-31 renal 97.5% | TK-10 renal 103% | ACHN renal 105% | CAKI-1 renal 96.3% | A498 renal 117% | CCRF-CEM leukemia 88.5% | MOLT-4 leukemia 94.6%

O=C(/C=C/c1cc([N+](=O)[O-])ccc1Cl)c1ccccc1
inactive: SK-MEL-2 melanoma 107% | EKVX NSCLC 84.6% | SN12C renal 80.8% | UO-31 renal 70.8% | TK-10 renal 112% | ACHN renal 91.2% | CAKI-1 renal 73.2% | A498 renal 86% | CCRF-CEM leukemia 68.7% | MOLT-4 leukemia 78%

COc1ccc(NC(=O)c2ccc(C(F)(F)F)nc2Nc2ccc(Cl)cc2C)cc1Cl
active: UO-31 renal 9.94%
inactive: SK-MEL-2 melanoma 31.9% | EKVX NSCLC 11.3% | SN12C renal 24% | TK-10 renal 60% | ACHN renal 14.5% | CAKI-1 renal 19.9% | A498 renal 11.5% | CCRF-CEM leukemia 11%

CN=C1C=C/C(=N/N=c2/ccn(O)cc2C)C=C1C
inactive: SK-MEL-2 melanoma 97.6% | EKVX NSCLC 87.4% | SN12C renal 90% | UO-31 renal 77.6% | TK-10 renal 118% | ACHN renal 93.8% | CAKI-1 renal 93.9% | A498 renal 96% | CCRF-CEM leukemia 105% | MOLT-4 leukemia 89.1%

COC(=O)/C=C/c1cc(OC(C)=O)c2c(c1)[C@@H](C(=O)OC)[C@H](c1ccc(OC(C)=O)c(OC(C)=O)c1)O2
active: A498 renal -14.3% | CCRF-CEM leukemia 6.74%
inactive: SK-MEL-2 melanoma 37.9% | EKVX NSCLC 34.2% | SN12C renal 24.2% | UO-31 renal 39.3% | TK-10 renal 48.5% | ACHN renal 24.3% | CAKI-1 renal 17.9% | MOLT-4 leukemia 14.9%

CC[C@H](Nc1nc(N)nc(C2CC2)c1C#N)c1nc2cccc(NCc3ccc(C(=O)NO)cc3)c2c(=O)n1-c1ccccc1
active: EKVX NSCLC 0.322% | SN12C renal 9.34% | UO-31 renal -80% | TK-10 renal 5.55% | ACHN renal -21% | CAKI-1 renal -44.5% | A498 renal -8.64% | CCRF-CEM leukemia 8.87% | MOLT-4 leukemia 2.13%
inactive: SK-MEL-2 melanoma 26.2%

COc1c(-c2cc(-c3ccc(C)o3)[nH]c(=O)n2)c(O)cc2occc12
inactive: SK-MEL-2 melanoma 69.6% | EKVX NSCLC 69.8% | SN12C renal 63.6% | UO-31 renal 71.5% | TK-10 renal 104% | ACHN renal 89.9% | CAKI-1 renal 63.8% | A498 renal 54.1% | CCRF-CEM leukemia 77.8%

CCN(CC)CCNc1c(C)cc(CO)c(Cl)c1C
inactive: SK-MEL-2 melanoma 112% | EKVX NSCLC 110% | SN12C renal 97.7% | UO-31 renal 111% | TK-10 renal 106% | ACHN renal 106% | CAKI-1 renal 104% | A498 renal 89% | CCRF-CEM leukemia 101% | MOLT-4 leukemia 93%

CC(=O)O[C@H]1[C@H](CC#CC#CC[C@@H]2C[C@]3(C)[C@H]4CC=C5[C@H]6[C@@H](C)[C@H](C)CC[C@]6(C(=O)NCCN(CCN)CCN)CC[C@@]5(C)[C@]4(C)CC[C@H]3C(C)(C)[C@H]2OC(C)=O)C[C@]2(C)[C@H]3CC=C4[C@H]5[C@@H](C)[C@H](C)CC[C@]5(C(=O)NCCN(CCN)CCN)CC[C@@]4(C)[C@]3(C)CC[C@H]2C1(C)C
active: EKVX NSCLC -6.42%
inactive: SK-MEL-2 melanoma 67% | SN12C renal 51.9% | UO-31 renal 33.7% | TK-10 renal 110% | ACHN renal 75.9% | CAKI-1 renal 35% | A498 renal 122% | CCRF-CEM leukemia 19.8% | MOLT-4 leukemia 26.8%

Nc1nc(N)c2cc(CNc3ccc(Cl)c(Cl)c3)ccc2n1
inactive: SK-MEL-2 melanoma 42% | EKVX NSCLC 31.4% | SN12C renal 27.4% | TK-10 renal 31.5% | ACHN renal 22.5% | CAKI-1 renal 14.8% | A498 renal 43.1%
active: UO-31 renal 0.0737% | CCRF-CEM leukemia 2.81%

C[C@@H](C[C@H](CC1CC1)c1ccccc1)c1ccc2ccccc2c1
inactive: SK-MEL-2 melanoma 109% | EKVX NSCLC 101% | SN12C renal 103% | UO-31 renal 90.1% | TK-10 renal 105% | ACHN renal 106% | CAKI-1 renal 92.9% | A498 renal 100% | CCRF-CEM leukemia 96.4% | MOLT-4 leukemia 105%

CCCCOc1ncnc2nc[nH]c12
inactive: SK-MEL-2 melanoma 104% | EKVX NSCLC 112% | SN12C renal 102% | UO-31 renal 99.7% | TK-10 renal 101% | ACHN renal 101% | CAKI-1 renal 106% | A498 renal 97% | CCRF-CEM leukemia 113% | MOLT-4 leukemia 91.9%

CN1CCN(Cc2ccc(NC(=O)c3ccc(C#N)c(C#Cc4cnc(N)c5ncccc45)c3)cc2C(F)(F)F)CC1
inactive: SK-MEL-2 melanoma 72.4% | EKVX NSCLC 96.6% | SN12C renal 86.3% | TK-10 renal 76.9% | CAKI-1 renal 94.1% | A498 renal 89.5% | CCRF-CEM leukemia 27%
active: UO-31 renal -81.8% | ACHN renal -56.4%

CCCCCCCCCCCC1=NC(C)(C)CN1C(C)(C)CO
inactive: SK-MEL-2 melanoma 49.4% | EKVX NSCLC 64.6% | SN12C renal 59.8% | UO-31 renal 46.7% | TK-10 renal 70.3% | ACHN renal 56.7% | CAKI-1 renal 63.2% | A498 renal 90.1% | CCRF-CEM leukemia 26.6% | MOLT-4 leukemia 74%

CCCc1cc2c(cc1CN(Cc1cc3c(cc1CCC)OCO3)C(=N)OCC)OCO2
inactive: SK-MEL-2 melanoma 81.3% | EKVX NSCLC 75% | SN12C renal 80% | UO-31 renal 67.3% | TK-10 renal 72.9% | ACHN renal 90.4% | CAKI-1 renal 83.5% | A498 renal 97.6% | CCRF-CEM leukemia 80.4%

CCOC(=O)NNc1cccc(Cl)c1
inactive: SK-MEL-2 melanoma 116% | EKVX NSCLC 90.6% | SN12C renal 114% | UO-31 renal 70.6% | TK-10 renal 120% | ACHN renal 93.5% | CAKI-1 renal 90% | A498 renal 85.5% | CCRF-CEM leukemia 103% | MOLT-4 leukemia 113%

COC(=O)CNS(=O)(=O)c1ccc2c(c1)Cc1cc(S(=O)(=O)NCC(=O)OC)ccc1-2
inactive: SK-MEL-2 melanoma 108% | EKVX NSCLC 99.6% | SN12C renal 97.5% | UO-31 renal 87.1% | TK-10 renal 107% | ACHN renal 102% | CAKI-1 renal 92.1% | A498 renal 106% | CCRF-CEM leukemia 104% | MOLT-4 leukemia 99.8%

OC(c1cc2c(Cl)cc(Cl)cc2c2cc(C(F)(F)F)ccc12)C1CCCCN1 (stereo unspecified)
active: SK-MEL-2 melanoma -65.3% | EKVX NSCLC -51.8% | SN12C renal -79.1% | UO-31 renal -87.6% | TK-10 renal -87.7% | ACHN renal -78.6% | CAKI-1 renal -62.5% | A498 renal 0.166% | CCRF-CEM leukemia -54.7% | MOLT-4 leukemia -62.6%

CCCNC(=S)N/N=C(\C)c1ccccn1
active: UO-31 renal -0.774% | CAKI-1 renal 6.68% | MOLT-4 leukemia 6.93%
inactive: SK-MEL-2 melanoma 69.8% | EKVX NSCLC 12.1% | SN12C renal 31.6% | TK-10 renal 47.4% | ACHN renal 10.8% | A498 renal 30.8% | CCRF-CEM leukemia 15.9%
